Measured values: PubChem BioAssay AID463173 (ICCB-Longwood Screening Facility, Harvard Medical School, 2010)
The campaign covered roughly 52,000 compounds. About 4,300 (8.3%) were called active. Rule as the data show it: active = survival mostly below about 52% (no sharp cut-off); inactive = mostly above about 56%. Shown is part of a subset that was picked to be rich in actives.

These compounds were tested on DeltatarO mutant (assay: growth inhibition of S. aureus wild type versus tarO mutant, primary screen, teichoic acid synthesis inhibitors, RN4220, OD600 (AID 463173)). Settings: OD600, 18 h, active compounds read low, screened at 18.75 µg/mL (by protocol).
`Clc1ccc(CCNc2nc3cc(Cl)c(Cl)cc3n3cnnc23)cc1` was tested, and the survival was 91% (inactive). In the case of `COc1cccc(CNC(=O)c2cc(-c3cccc(OC)c3)n[nH]2)c1`, the survival is reported as 71% (inactive). With `CCSc1ncc(Cl)c(C(=O)N(Cc2ccc(C(C)(C)C)cc2)C2CCS(=O)(=O)C2)n1` (centres undefined) the survival was 42% (active). In the case of `Cc1ccc2c(c1)N(C(=O)CCC(=O)Nc1ccccc1Cl)CC(C)O2` (centres undefined), the survival is reported as 105% (inactive). `O=C(NCc1cccs1)c1ccc(CSc2nc3ccncc3n2Cc2ccccc2)cc1` was tested, and the survival was 110% (inactive). In the case of `COc1ccc(NC(=O)CC2SC(=Nc3ccccc3)N(CCO)C2=O)cc1` (centres undefined), the survival is reported as 95% (inactive). `O=C1CN(C(=O)c2ccc(Cl)cc2Cl)C(c2ccc(F)cc2)c2cc(F)ccc2N1` (centres undefined) was tested, and the survival was 65% (inactive). `CCOC(=O)c1sc(N2C(=O)c3oc4cc(C)c(C)cc4c(=O)c3C2c2cccc(O)c2)nc1C` (centres undefined) was tested, and the survival was 78% (inactive). For `COc1ccc(OC)c(NC(=O)Nc2c(C)n(C)n(-c3ccccc3)c2=O)c1`, the survival was 88% (inactive). In the case of `Cc1ccc(NC(=O)Cc2csc(C)n2)c(C)c1`, the survival is reported as 40% (active). In the case of `CCOc1ccc(-n2c(SCC(=O)NCC3CCCO3)nc3c([nH]c4ccccc43)c2=O)cc1` (centres undefined), the survival is reported as 74% (inactive). In the case of `COC(=O)c1ccc2c(=O)n(CCCCCC(=O)N3CCN(c4ccc(Cl)cc4)CC3)c(=O)[nH]c2c1`, the survival is reported as 116% (inactive). In the case of `COc1cccc(/C=N/NC(=O)c2cccc(C)c2)c1O`, the survival is reported as 2% (active). For `O=C(NCc1ccc(Cl)cc1)c1cnc2sc(N3CCCC3)nn2c1=O`, the survival was 72% (inactive). For `C=CCNC(=O)Cc1c(O)c2ccccc2[nH]c1=O`, the survival was 101% (inactive). For `Cc1cc(C)c2oc(-c3ccc(NC(=O)c4cc(Br)ccc4Cl)cc3)nc2c1`, the survival was 89% (inactive). With `COC(=O)C1=C(C)NC(=O)CC1c1ccccc1` (centres undefined) the survival was 105% (inactive). `O=C(OC(C(=O)NC1CCCC1)c1cccnc1)C1=Cc2ccccc2OC1` (centres undefined) was tested, and the survival was 96% (inactive). `Cc1nn2c(=O)cc(COc3ccc(/C=C(\C#N)C(=O)Nc4ccc(F)cc4)cc3)nc2s1` was tested, and the survival was 58% (inactive). For `CCOC(=O)C1=C(C)NC(=O)NC1C1CC=CCC1` (centres undefined), the survival was 111% (inactive). With `CCc1ccc2[nH]c3nc(SCC(=O)OC(C)C)nnc3c2c1` the survival was 108% (inactive). In the case of `O=C(CCn1c(=O)c2sccc2n(Cc2ccccc2F)c1=O)NCc1ccc2c(c1)OCO2`, the survival is reported as 84% (active). In the case of `O=C(CSc1nc2ccncc2[nH]1)Nc1ccccc1C(F)(F)F`, the survival is reported as 87% (inactive). In the case of `Fc1ccc(-c2cn3ccccc3n2)cc1`, the survival is reported as 74% (inactive). With `CCCC1CC(C)(c2csc(NCC)n2)OC1=O` (centres undefined) the survival was 71% (active). `CCOC(=O)N1CCN(C(=O)c2c(C)nn(-c3cccc(C)c3)c2-n2cccc2)CC1` was tested, and the survival was 20% (active). In the case of `Cc1cc(C)c(NC(=O)C(C)n2c(=O)cc(C)c3c(C)nn(-c4ccccc4)c32)c(C)c1` (centres undefined), the survival is reported as 81% (inactive). `COc1cccc(CNC(=O)Cn2c(=O)n3nc(-c4cccc(F)c4)nc3c3ccccc32)c1` was tested, and the survival was 77% (inactive). For `O=C1CSC(=O)N1CCOc1ccc(F)cc1`, the survival was 80% (inactive). `Cc1ccc(CNC(=O)c2c(Nc3ccccc3C)sc(C(=O)c3ccc(F)cc3)c2N)cc1` was tested, and the survival was 20% (active). For `COc1ccc(C)cc1NC(=O)CN1C(=O)COc2ccc(S(=O)(=O)N3CCOCC3)cc21`, the survival was 98% (inactive). `CC(=O)c1ccc(N2CCN(C(=O)c3ccc(Cn4c(=O)[nH]c5ccccc5c4=O)cc3)CC2)cc1` was tested, and the survival was 100% (inactive). With `C=CCNc1nc(-c2ccccc2)cs1` the survival was 97% (inactive). For `COc1ccccc1NC(=O)C1=C(C)Nc2ncnn2C1c1cccn1C` (centres undefined), the survival was 8% (active). With `O=C(CN(c1ccc(Cl)c(C(F)(F)F)c1)S(=O)(=O)c1ccccc1)N1CCc2ccccc2C1` the survival was 42% (inactive). In the case of `Cc1cccc(Nc2nc3nonc3nc2N/N=C\c2cccs2)c1C`, the survival is reported as 69% (inactive). For `CCOC(=O)c1ccc(NC(=O)C(Cc2ccccc2)NS(=O)(=O)c2ccc(Br)s2)cc1` (centres undefined), the survival was 90% (inactive). In the case of `CCN(CC)CCNc1ncnc2c1cnn2-c1cc(Cl)ccc1C`, the survival is reported as 77% (inactive). `Cc1ccc(C(=O)O)cc1-n1c(C)ccc1-c1ccccc1` was tested, and the survival was 59% (inactive). In the case of `COc1ccc(NC(=O)c2cc3cc(C)ccc3[nH]2)cc1`, the survival is reported as 100% (inactive). `COc1ccc(Cn2c(CCC(=O)NCc3cccc(Cl)c3)nc3cccnc32)cc1` was tested, and the survival was 129% (inactive). In the case of `N#C/C(=C\c1ccc[nH]1)C(=O)N1CCc2ccccc2C1`, the survival is reported as 72% (inactive). In the case of `CC(=O)NCCNC(=O)c1ccc2c(=O)n(CCc3ccccc3)c(=O)[nH]c2c1`, the survival is reported as 83% (inactive). `O=C(Nc1ccccc1C(F)(F)F)C1(S(=O)(=O)c2ccc(Cl)cc2)CC1` was tested, and the survival was 84% (active). `Cc1ccc(Cl)cc1N1CCN(CCNC(=O)Nc2ccc(Cl)cc2)CC1` was tested, and the survival was -4% (active). In the case of `COc1ccc(N(C(=O)Cn2nnc3ccccc32)C(C(=O)NCc2ccccc2)c2ccc(F)cc2)cc1` (centres undefined), the survival is reported as 42% (active). For `CC(C)(Cc1ccc(O)cc1)NC(=O)c1ccccc1`, the survival was 86% (inactive). With `CCCCc1nc2ccccc2n2c(-c3ccc(OC)cc3)c3c(=O)n(C)c(=O)n(C)c3c12` the survival was 49% (inactive). `CCOC(=O)c1cc(C)n(CC2CCC(C(=O)Nc3ccc(Cl)cc3)CC2)c1C` (centres undefined) was tested, and the survival was 46% (active). `CC(=O)c1cccc(NC(=O)C(C)n2c(=O)cc(-c3ccccc3)c3c(C)nn(C)c32)c1` (centres undefined) was tested, and the survival was 102% (inactive). With `CCCSc1ncc(Cl)c(C(=O)Nc2sc3c(c2C(=O)NCCOC)CCCC3)n1` the survival was 92% (inactive). With `CCC(=O)Nc1ccc2nc(SCc3ccc(C)cc3)sc2c1` the survival was 84% (inactive). With `Cc1ccc(NC(=O)C(Cc2ccccc2)n2cccc2)c(C)c1` (centres undefined) the survival was 67% (inactive). In the case of `COc1ccccc1NC(=O)Cn1c(=O)n(Cc2ccco2)c(=O)c2oc3ccccc3c21`, the survival is reported as 67% (inactive). For `CSc1ccc(C2c3[nH]c4ccccc4c3CCN2C(=O)CCc2ccccc2)cc1` (centres undefined), the survival was 87% (inactive). With `CCOC(=O)c1sc2ccccc2c1S(=O)(=O)Nc1ccc(OC)c(Cl)c1` the survival was 89% (inactive). `CC1=C(C(=O)N2CCN(c3ccc(Cl)cc3)CC2)C2(CCC(C)CC2)OC1=O` (centres undefined) was tested, and the survival was 121% (inactive). In the case of `CC1=NN(C(=O)c2ccccc2)C(C)(O)C1(C)C` (centres undefined), the survival is reported as 98% (inactive). In the case of `COc1ccc(CCN2C(=O)N(c3ccc(F)cc3)C(=O)C2CC(=O)Nc2ccc(F)c(F)c2)cc1` (centres undefined), the survival is reported as 61% (inactive). For `Clc1ccccc1Cn1cccc1C1=NC(Cc2ccccc2)CO1` (centres undefined), the survival was 40% (active). `CCC(=O)N1CCc2cc(Br)cc(S(=O)(=O)NCCc3ccc(OC)c(OC)c3)c21` was tested, and the survival was 52% (inactive). With `COCCN(Cc1ccc(C)c(Br)c1)S(=O)(=O)c1ccc2[nH]c(=O)ccc2c1` the survival was 20% (active). With `CCC(C)NC(=O)c1nn(-c2ccc(C)cc2)nc1CO` (centres undefined) the survival was 94% (inactive). With `COc1ccc(-c2cc(C(=O)NCCc3ccccc3)c3cc(C(C)C)ccc3n2)cc1` the survival was 76% (inactive). In the case of `CC1=C(C(=O)Nc2cccc(C(F)(F)F)c2)C2(CCCCC2)OC1=O`, the survival is reported as 95% (inactive). In the case of `CCOC(=O)N1CCN(C(=O)CN(c2cccc(Cl)c2C)S(=O)(=O)c2ccc(C)cc2)CC1`, the survival is reported as 119% (inactive). In the case of `Cc1ccc(Cl)cc1N1CCN(C(=O)c2ccc3c(c2)N(Cc2ccccc2)CCS3)CC1`, the survival is reported as 74% (inactive). With `Cc1ccc(-c2nc(SCC(=O)Nc3cc(C)on3)c3c(=O)n(C)c(=O)n(C)c3n2)cc1` the survival was 83% (inactive). `CCCNC(=O)c1ccc(Cn2c(SCC(=O)NC(C)C)nc3ccccc3c2=O)cc1` was tested, and the survival was 102% (inactive). In the case of `CCOc1ccc(CCNc2nc3c(-c4ccc(C)cc4)nnn3c3ccccc23)cc1OCC`, the survival is reported as 88% (inactive). `CCc1ccc(OCC(=O)Nc2ccc3c(c2)c2ccccc2n3CC)c(Br)c1` was tested, and the survival was 6% (active). With `Cc1cccn2c(=O)cc(COc3ccc(NC(=O)c4cccc(F)c4)cc3)nc12` the survival was 17% (active). With `CN1CCc2nc3sc(C(=O)Nc4c(F)cccc4F)c(N)c3cc2C1` the survival was 153% (inactive). For `CCC(CC)C(=O)Nc1ccc(C(=O)OCc2cc(=O)n3nc(C4CC4)sc3n2)cc1`, the survival was 80% (inactive). With `CCS(=O)(=O)c1ncc(N(Cc2ccc(F)cc2)Cc2ccco2)c(C(=O)Nc2cc(C)ccc2C)n1` the survival was 58% (inactive). With `CCCCC(=O)OC1=C(C(=O)c2ccccc2)N(CCC)S(=O)(=O)c2ccccc21` the survival was 18% (active). With `CCCCNC(=O)Cn1ncc2c(C)n(Cc3cccc(Cl)c3)c(C)c2c1=O` the survival was 93% (inactive). `Nc1ccc2nc(-c3ccc(O)cc3)sc2c1` was tested, and the survival was 120% (inactive). In the case of `CCOc1ccc(-c2nn(CC(=O)NC3CCCC3)c3c2cnc2ccc(F)cc23)cc1`, the survival is reported as 144% (inactive). For `Clc1ccc2c(c1)NC(c1ccncc1)=NC(c1cccs1)=N2`, the survival was 76% (inactive). In the case of `CCc1nnc(NC(=O)c2c(O)c3ccccc3n(C)c2=O)s1`, the survival is reported as -1% (active). With `Cc1ccc(N2CCN(C(=O)Cn3ncc4c([nH]c5ccc(C)cc54)c3=O)CC2)c(C)c1` the survival was 94% (inactive). For `CCOC(=O)CN(Cc1ccccc1)C(C(=O)NC1CCCCC1)c1ccccc1` (centres undefined), the survival was -1% (active). For `O=C(NC1CCCCCC1)c1ccc2c(c1)sc1nc(-c3ccc(F)cc3)cn12`, the survival was 85% (inactive). In the case of `Cc1ccc2nc(-c3ccc(C)o3)c(Nc3ccc4c(c3)OCCO4)n2c1`, the survival is reported as 72% (inactive). `CN1C(=O)Cc2cc(S(=O)(=O)NCCc3ccccc3)ccc21` was tested, and the survival was 123% (inactive). `COCCNC(=O)CCCn1c(SCc2ccccc2C)nc2c(sc3ccccc32)c1=O` was tested, and the survival was 97% (inactive). With `COc1cccc(-c2cc(C(=O)Nc3ccc(F)cc3)[nH]n2)c1` the survival was 73% (inactive). For `COc1ccc(-c2cc(C(=O)OCC(=O)c3ccc(C)cc3)c3cccc(Cl)c3n2)cc1`, the survival was 65% (inactive). With `CCOc1cccc(C2c3[nH]c4ccccc4c3CCN2C(=O)CCC2CCCC2)c1` (centres undefined) the survival was 78% (inactive). `Cc1cccc(NC(=O)c2ccc3c(O)c(S(=O)(=O)c4ccccc4)c(=O)[nH]c3c2)c1C` was tested, and the survival was 88% (inactive). For `CCn1c(C(=O)NCc2ccccc2Br)cc2oc3ccccc3c21`, the survival was 48% (inactive). `Cc1nc(SCC(=O)Nc2nsc(-c3ccc(C(C)(C)C)cc3)n2)c2c3c(sc2n1)CCCC3` was tested, and the survival was 78% (inactive). `CC1=C(C(=O)N(C)C)C(c2ccccc2Cl)NC(=O)N1` (centres undefined) was tested, and the survival was 76% (inactive).
